# RE007 growth inh = less growth of the S. pombe RE007 Vpr strain | S. pombe RE007 Vpr strain, BacTiter-Glo ATP luminescence, 24 h | Potency, µM (titrated, usually from 92.2 µM), inactives show top-dose activity change, negative = less growth, actives largely listed as inhibitors | 360,000 tested, 0.21% active | AID 651644; active = well fitted falling curve with a large enough effect; inconclusive = small, poorly fitted or top-dose-only effect; inactive = no such curve, though single readings can be large or run the other way; note: potency is the fitted concentration of half-maximal effect; % is set by controls: 0 for no effect and ±100 for the full control effect; nearly all actives have a fitted effect of over 50% in size
#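 Fission yeast strain RE007, carrying one chromosomally integrated HIV-1 vpr copy, was seeded at OD 0.01 in PMG+AL medium with 23 nL pinned compound. After 24 h at 30 °C and 99% humidity, viability was read by BacTiter-Glo luminescence.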
# Giardia FBPA inh = blocks Giardia fructose-bisphosphate aldolase activity | 290,000 tested, 0.71% active | Potency, µM (titrated, usually from 59.6 µM), inactives show at the highest dose activity, negative = inhibition, usual class: inhibitors | purified Giardia FBPA | A8B2U2; note: potency is the fitted concentration of half-maximal effect; % is set by controls: 0 for no effect and ±100 for the full control effect; nearly all actives have a fitted effect of over 55% in size
# Target sequence (A8B2U2 whole entry, looked up): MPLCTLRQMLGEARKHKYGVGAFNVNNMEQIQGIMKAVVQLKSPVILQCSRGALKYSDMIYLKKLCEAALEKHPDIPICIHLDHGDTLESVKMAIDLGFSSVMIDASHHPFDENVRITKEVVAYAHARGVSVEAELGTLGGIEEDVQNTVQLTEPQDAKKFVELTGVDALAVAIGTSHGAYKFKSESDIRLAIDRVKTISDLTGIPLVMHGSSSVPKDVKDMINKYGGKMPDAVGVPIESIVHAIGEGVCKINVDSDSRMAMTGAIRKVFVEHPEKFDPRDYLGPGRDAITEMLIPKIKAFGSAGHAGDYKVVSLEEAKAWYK
#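 40 nM FBPA preincubated 10 min at RT with compound (up to 57.5 uM final), then substrate plus GAPDH/TPI/NAD/arsenate coupling and diaphorase/resazurin added. Fluorescence read after 20 min at RT, 525/598 nm.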
# LmPK inh = LmPK (Leishmania mexicana) enzyme inhibition; purified LmPK, Kinase-Glo ATP luminescence, 1 h; Potency, µM (highest dose often 57.5 µM), without a hit: at the highest dose activity change, negative = inhibition, usual class: inhibitors; 290,000 tested, 0.37% active; AID 1721; note: potency is the fitted concentration of half-maximal effect; % is set by controls: 0 for no effect and ±100 for the full control effect
#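 0.1 nM LmPK, 0.5 mM PEP, 0.1 mM ADP; 50 mM imidazole pH 7.2, 7 mM MgCl2, 50 mM KCl; 1 h RT. Kinase-Glo luminescence readout, normalized to no-enzyme (full inhibition) and uninhibited wells.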
# Shiga inhibitor = Shiga toxin inhibition. 290,000 tested, 9.2% active. Vero cells, Shiga toxin protein synthesis inhibition reporter. inhibition, % at 38.7 µM. AID 2315; in the data active = inhibition mostly above about 28%, no sharp cut-off; inactive = mostly below about 43%; note: 0% is about no effect
# TbPYK inhibitor = blocks Trypanosoma brucei pyruvate kinase | Q57TT1 | TbPYK enzyme, Kinase-Glo Plus ATP luminescence, 45 min | Potency, µM (titrated, usually from 76.8 µM), inactives show at the top dose activity, negative = inhibition, hits mostly inhibitors | 410,000 tested, 0.12% active | AID 624173; note: potency is the fitted concentration of half-maximal effect; % is set by controls: 0 for no effect and ±100 for the full control effect; nearly all actives have a fitted effect of over 50% in size
#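 Readout: single end-point luminescence (Kinase-Glo Plus, 10 min). Reaction conditions were TbPYK/substrate plus 130 uM ADP, 45 min at RT, pH 7.2 TEA buffer. No-enzyme wells served as controls, and data were normalized before concentration-response fitting.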
# CHX counter = counter-screen hit for Shiga toxin inhibitors, cycloheximide. cell reporter, cycloheximide protein synthesis inhibition counterscreen. max response, %. 300,000 tested, 12% active; in the data active = max response mostly above about 13%, no sharp cut-off; inactive = mostly below about 14%; note: read at 38.3 µM for the half of the compounds with a filed dose; 0% is about no effect
# * = called active by the depositor; ? = inconclusive; nt = no result shown; [ ] = remark or other dose. The sample as a whole holds a higher share of hits than the screen did. Unless noted, calls come from the whole dose curve; as a rule, active = well fitted curve in the direction sought with a large enough effect; inconclusive = small, poorly fitted or top-dose-only effect, or another doubt; inactive = no such curve, though single readings can be large; an effect the other way counts as inactive or inconclusive.
SMILES,RE007 growth inh,Giardia FBPA inh,LmPK inh,Shiga inhibitor,TbPYK inhibitor,CHX counter
Cc1nn(-c2ccc(N3CCCCC3)nn2)c(C)c1CCC(=O)Nc1ccc(F)cc1,-1%,nt,11%,55*,4%,34*
COc1cccc(C(=O)/C=C/Nc2cccc(O)c2)c1,-12%,-10%,14µM*,-10,?,-1
NS(=O)(=O)c1ccc(CCNC(=S)Nc2ccccc2)cc1,17%,-6%,-1%,-8,-7%,0
COC(=O)c1ccc2c(=O)n(CCCCCC(=O)NCc3ccc(OC)cc3)c(=O)[nH]c2c1,nt,nt,nt,nt,2%,nt
COc1cccc(C(=O)OCC(=O)c2c[nH]c3ccccc23)c1O,4%,3%,-5%,93*,5%,34*
Cc1cc(C(N)=O)c2ccccc2n1,5%,0%,2%,-17,-12%,-1
Cc1ccccc1OCCSc1nnc(-c2cccs2)o1,nt,nt,nt,nt,4%,nt
O=C(c1ccc(COc2ccc(Cl)cc2Cl)o1)N1CCCC1,28%,nt,2%,31,-6%,33*
Oc1c(-c2cc(-c3ccco3)[nH]n2)ccc2ccccc12,4%,-8%,-1%,149*,3%,48*
Cc1ccnc(NC(=O)CCC2CCCCC2)c1,-17%,0%,-23%,126*,-5%,42*
Cc1cc(C)c(S(=O)(=O)N(C)CC(=O)NCCCn2ccnc2)c(C)c1,-14%,7%,4%,22,4%,-3
COC(=O)[C@@H](NC(=O)Nc1ccc(C(C)=O)cc1)C(C)C,-12%,1%,-1%,-4,-8%,2
CCOC(=O)COc1ccccc1C(=O)c1cnn(-c2ccccc2)c1,8%,-4%,-6%,111*,5%,59*
Cc1cccc(OCCSc2nncn2C)c1,-16%,6%,4%,35,1%,33*
COc1ccccc1C(=O)Nc1ccc(N2CCN(S(C)(=O)=O)CC2)cc1,1%,1%,1%,37*,5%,11
O=C(Nc1ccccc1F)Oc1cccc(OC(=O)Nc2ccccc2F)c1,-7%,-5%,?,101*,-9%,45*
COc1cccc(CN(C)Cc2cc(=O)oc3c(C)c(C)ccc23)c1,-8%,7%,-3%,3,30%,16*
COc1cccc(OCc2nc(-c3cccc([N+](=O)[O-])c3)no2)c1,-15%,1%,1%,46,1%,25*
COc1ccc(-c2cc(O)cc(O)c2)cc1,-2%,-1%,-5%,50*,-1%,33*
COc1ccccc1C1/C(=C(\O)c2ccc3c(c2)OCCO3)C(=O)C(=O)N1CCCn1ccnc1 (configuration not stated),-8%,-12%,0%,72*,-2%,32*
COc1ccc(-n2c(COc3cccc4ccccc34)nnc2SCC(=O)NCc2ccco2)cc1,5%,-8%,6%,67,6%,25*
O=C(c1cc(-c2ccccc2)on1)N1CCc2ccccc2C1,-12%,-1%,0%,-6,0%,-1
Nc1nnnn1/N=C/c1cc(Cl)ccc1O,-1%,1%,-2%,16,2%,-1
O=C(CSc1ccc(-c2ccccn2)nn1)c1ccc(F)cc1,-3%,?,-8%,51*,4%,33*
COc1ccc2oc(=O)c(C(=O)NCC3CCCO3)cc2c1 (configuration not stated),-2%,-6%,2%,45,0%,29*
SMILES,RE007 growth inh,Giardia FBPA inh,LmPK inh,Shiga inhibitor,TbPYK inhibitor,CHX counter
Cc1ccc2nc(C3CCCCC3)c(Cc3cccc(F)c3)n2c1,?,nt,nt,nt,-7%,nt
O=C(NC(=S)Nc1ccccn1)c1cncc(Br)c1,-11%,-26%,-3%,25,2%,41*
Cc1sc2ncn(CC(=O)N(C)c3ccc(C(C)C)cc3)c(=O)c2c1S(=O)(=O)N1CCC(C)CC1,nt,nt,nt,nt,-10%,nt
CCC(Cn1nnc2ccccc2c1=O)NC(=O)Nc1cc(Cl)ccc1OC (configuration not stated),nt,nt,nt,nt,-1%,nt
O=C(OCc1nnc(-c2ccccc2)o1)c1cc(=O)c2ccccc2o1,-8%,7%,-12%,36,1%,26*
COc1ccccc1CCNC(=O)CCCn1c(=O)c2cccn2c2cccnc21,nt,nt,nt,nt,5%,nt
O=C(c1cccc(Cl)c1)N1CCC(N2CCC(C(=O)N3CCCC3)CC2)CC1,-1%,-8%,2%,-1,-8%,21*
CCCSc1ccc(C(=O)Nc2ccc(F)cc2F)cn1,-18%,3%,-15%,30,-1%,30*
CC(=O)c1ccc(C2C=CC(Oc3ccc(F)cc3C)C(CO)O2)cc1 (configuration not stated),nt,-6%[12.9 µM],nt,nt,nt,nt
O=C(NCCc1c[nH]c2ccccc12)c1ccc2c(c1)OCO2,4%,5%,-2%,108*,-3%,54*
NNS(=O)(=O)c1ccc(Sc2ccccn2)c([N+](=O)[O-])c1,10%,-3%,7%,36,0%,15*
O=C(N/N=C/C=C\c1ccccc1[N+](=O)[O-])c1ccncc1,14%,?,11%,-9,3%,1
COc1ccc(-c2csc(NC(=S)NC(=O)/C=C/c3ccco3)n2)cc1Br,17%,-10%,2%,-4,1%,-1
CCOC(=O)c1ccc(NC(=S)NCc2cccnc2)cc1,6%,1%,0%,16,-4%,13*
O=[N+]([O-])c1ccc(N2CCc3ccccc3C2)cc1,-27%,-7%,-1%,nt,0%,26*
CCN1CCN(C(=O)c2cc3c(=O)n4ccccc4nc3s2)CC1,-2%,5%,0%,17,0%,10
CCOC(=O)C1(Cc2ccc(OC)cc2)CCN(C(=O)CC2CCC(=O)N2)CC1 (configuration not stated),-7%,2%,3%,12,1%,12
CC1=C(C(=O)OC2CCCC2)C(c2ccc(F)cc2F)CC(=O)N1 (configuration not stated),nt,nt,nt,nt,0%,nt
Cc1cc(N2CCCCC2)ccc1C=C1C(=O)N(C)C(=S)N(C)C1=O,-24%,-5%,-4%,2,?,-2
CCOC(=O)N1CCN(CCC(=O)Nc2ccc(OC)cc2)CC1,-8%,0%,-15%,-22,-6%,-3
Cc1cc2c(cc1S(=O)(=O)Nc1cccc(Cl)c1C)n(C)c(=O)c(=O)n2C,nt,nt,nt,nt,-2%,nt
Cn1cccc1C(=O)N1CCC2(CC1)CCN(c1ccc(-c3ccccc3)cc1)CC2,nt,0%,nt,nt,0%,nt
Cc1nc(C)c(NC(=O)N2CCc3ccccc32)cc1NC(=O)N1CCc2ccccc21,1%,-11%,2%,3,1%,-3
CCOc1ccccc1OCCC(=O)Nc1ccc2c(c1)OCO2,11%,nt,nt,nt,-17%,nt
NC(Cc1ccc(C(F)(F)F)cc1)c1csc(Nc2ccc(S(N)(=O)=O)cc2)n1 (configuration not stated),-18%[18.4 µM],nt,nt,nt,-6%,nt
CCn1ncc(/C=C/C(=O)NCc2cnn(C)c2C)c1C,3%,-1%,0%,3,-3%,-4

# High-throughput results deposited in PubChem by National Center for Advancing Translational Sciences (NCATS).
